This passage reports outcome results from PubChem BioAssay AID485276 (Southern Research Specialized Biocontainment Screening …, 2010).

Potency and affinity values are given separately. Activity calls are given as the source filed them. A call without a number means that no potency is given here. The rule behind the calls is not given here.

The test is described as follows: SV40 cytopathic effect inhibition and cytotoxicity, confirmation, BSC cells, set 3 (AID 485276). The conditions noted are these: series mostly up to 200 µM.
As to `CC(C)(c1ccc(O)cc1)c1ccc(Cl)cc1`, the outcome was inactive.

On to `Oc1c(Cl)cc(Cl)cc1Sc1cc(Cl)cc(Cl)c1O`, for which the result was inactive.

`Oc1ccc(C2(c3ccc(O)cc3)CC2)cc1`: the result was inactive.

Consider `Oc1ccc(Cl)cc1Cc1cc(Cl)ccc1O`, for which the result was inactive.

`Oc1ccc(Oc2ccc(O)cc2)cc1`: the call was inactive.

In the case of `CC(C)(c1ccccc1)n1nnc(-c2ccccc2)n1`, the call was inactive.
